Compound activity: PubChem, several laboratories
Mcl1-Bid inh: Mcl-1/Bid binding inhibitors, primary screen, biochemical, TR-FRET, 1536-well. inhibition, % at 21.7 µM. 0.97% of 220,000 active. TR-FRET Mcl-1/Bid-Dy647 peptide binding. Induced myeloid leukemia cell differentiation protein Mcl-1 (Homo sapiens), Q07820;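 active means compounds that cut the binding signal by more than half at the single screening dose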;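 further: His-tagged Mcl-1 with europium anti-His antibody binding Bid BH3 peptide; 0% = Mcl-1 plus peptide wells and 100% = peptide-only wells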
Target sequence (Q07820 whole entry, looked up): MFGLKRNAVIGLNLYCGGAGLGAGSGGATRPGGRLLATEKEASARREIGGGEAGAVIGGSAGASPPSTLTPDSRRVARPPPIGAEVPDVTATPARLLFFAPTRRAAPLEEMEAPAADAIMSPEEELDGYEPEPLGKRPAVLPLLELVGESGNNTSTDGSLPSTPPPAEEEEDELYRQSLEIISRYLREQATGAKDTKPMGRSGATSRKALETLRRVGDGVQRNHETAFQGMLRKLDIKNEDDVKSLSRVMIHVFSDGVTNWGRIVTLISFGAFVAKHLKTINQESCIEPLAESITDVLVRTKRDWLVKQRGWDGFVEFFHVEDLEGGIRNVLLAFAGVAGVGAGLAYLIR
GLD-1 TGE inh: GLD-1/TGE RNA complex disruptors, primary screen, biochemical, fluorescence polarization | Female germline-specific tumor suppressor gld-1 (Caenorhabditis elegans), Q17339 | purified GLD-1 + fluorescein TGE RNA | inhibition, % at 5.96 µM | 0.44% of 320,000 active | AID 2280, 2010;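 active means percent inhibition above a per-plate cutoff, the plate mean of test compounds plus 3 SD, cut at about 30% in these data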;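 further: 0% = DMSO wells with GLD-1 and probe and 100% = wells lacking GLD-1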
MCL1-BIM inh: inhibitors of MCL1 binding to BIM-BH3, primary screen, biochemical, fluorescence polarization; Induced myeloid leukemia cell differentiation protein Mcl-1 (Homo sapiens), Q07820; GST-MCL1 / FITC-Bim-BH3 fluorescence polarization; AID 2057, 2009; inhibition, % at 10.9 µM; 0.68% of 320,000 active;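 active means inhibition above the mean inhibition of all tested compounds plus 3 SD, set per campaign, cut at about 40% in these data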;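 further: 0% = DMSO wells and 100% = unlabeled Bim-BH3 peptide control; higher means more loss of mP so more displacement of Bim peptide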
Bcl-xL primary: inhibitors of human Bcl-xL, primary screen, biochemical, fluorescence polarization, HTS | Bcl-2-like protein 1 (Homo sapiens), Q07817 | GST-Bcl-xL / FITC-Bim BH3 peptide fluorescence polarization | inhibition, % at 10.9 µM | 0.7% of 320,000 active | AID 2129, 2009;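 active means inhibition above the mean of all tested compounds plus 3 SD, cutoff set per campaign, cut at about 30% in these data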;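 further: 0% = DMSO wells and 100% = unlabeled Bim-BH3 peptide competitor; inhibitors lower millipolarization by displacing the labeled peptide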
Target sequence (Q07817 whole entry, looked up): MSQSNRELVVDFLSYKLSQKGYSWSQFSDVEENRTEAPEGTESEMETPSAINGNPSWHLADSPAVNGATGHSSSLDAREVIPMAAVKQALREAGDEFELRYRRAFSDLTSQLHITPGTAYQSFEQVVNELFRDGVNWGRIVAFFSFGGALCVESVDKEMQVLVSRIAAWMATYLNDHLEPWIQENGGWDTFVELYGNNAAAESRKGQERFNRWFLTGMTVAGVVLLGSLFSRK
Mcl1 Noxa PPI: Mcl-1/Noxa binding inhibitors, primary screen, biochemical, TR-FRET, 1536-well | Induced myeloid leukemia cell differentiation protein Mcl-1 (Homo sapiens), Q07820 | 1.5% of 220,000 active | inhibition, % at 21.7 µM | AID 1022, 2008 | TR-FRET Mcl-1/Noxa peptide binding, 2 h;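 active means compounds that cut the protein-peptide binding signal by more than 50% relative to plate controls in a single-dose test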;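 further: His-tagged Mcl-1 with rhodamine Noxa BH3 peptide and terbium anti-His antibody; 0% = Mcl-1 plus Noxa peptide wells and 100% = peptide-only wells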
Bim-Mcl-1: inhibitors of Bim peptide binding to Mcl-1, primary screen, biochemical, bead-based flow cytometry, multiplex; Bim peptide-Mcl-1 binding; inhibition, % at 10 µM; 0.1% of 190,000 active; AID 1009, 2008; in the data active means inhibition above about 40%;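 further: 0% = no compound tracer wells and 100% = peptide blocker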
An asterisk follows results filed as active; nt = no result given. An excerpt weighted towards active compounds, which were near 2.3% of everything screened.

SMILES | Mcl1-Bid inh | GLD-1 TGE inh | MCL1-BIM inh | Bcl-xL primary | Mcl1 Noxa PPI | Bim-Mcl-1
O=C1NC(=O)c2cc(Br)cc3cccc1c23 | -21 | -3 | 8 | 7 | 22 | 0
Cc1ccc(/C=C/C(=O)Nc2cc(=O)n(C)c(=O)n2C)o1 | -62 | 27 | 37 | 33* | 24 | -1
CCOC(=O)c1sc(NC(=O)c2cc(-c3cccc(O)c3)on2)c(C(=O)OCC)c1C | -2 | 2 | 0 | 4 | 17 | -3
O=C(N/N=C/c1ccc(O)c(O)c1)c1cccc(S(=O)(=O)N2CCCCC2)c1 | -21 | -4 | 19 | 6 | 56* | 0
COc1ccc(NC(=O)N(C)C[C@H]2Oc3ccc(NS(=O)(=O)c4c(C)noc4C)cc3C(=O)N([C@H](C)CO)C[C@@H]2C)cc1 | nt | 5 | nt | nt | nt | nt
CN1CCN(c2nc(Nc3ccc(F)cc3)nc(Nc3ccc(F)cc3)n2)CC1 | nt | 0 | -3 | -1 | nt | nt
CCN(CC)C(=O)c1c(C)[nH]c(=S)c(C#N)c1-c1ccco1 | -83 | 8 | 8 | 12 | 59* | -1
COC(=O)c1cc2ccccn2c2c(C(=O)OC)c(C(=O)OC)cc1-2 | -73 | 7 | 21 | 21 | 22 | 5
COc1cc(/C=N/NC(=O)c2cccc(S(=O)(=O)N3CCCCC3)c2)cc(Br)c1O | -43 | 2 | 5 | 3 | 72* | 0
Cc1ccc(-c2nnc3ccc(SCC(=O)NCc4ccco4)nn23)cc1 | 4 | 2 | -1 | 1 | 15 | 0
Cc1ccc2nc3c(cc(C(N)=S)c(=N)n3CCCOC(C)C)c(=O)n2c1 | -28 | 12 | 39 | 39* | -4 | 1
N=C1/C(=C\c2ccc(-c3ccc(C(=O)O)cc3)o2)C(=O)N=C2SC=C(c3ccccc3)N12 | 96* | nt | nt | nt | 117* | nt
CCOC(=O)c1c(C)oc2c1c(C=NCCC(=O)O)c(O)c1ccccc12 | -29 | -2 | 18 | 22 | 20 | -1
Cc1ccc(-n2ncc3c2CCCC3NC(=O)CCc2c(C)noc2C)cc1C (stereo unspecified) | nt | -2 | -10 | 3 | nt | nt
CCOC(=O)c1sc(NC(=O)CSc2nc(C)cc(C)c2C#N)c(C#N)c1C | 66* | -1 | 1 | 3 | -60 | 0
C=C(C)c1cccc(C(C)(C)NC(=O)Nc2ccc(C)cn2)c1 | -10 | 1 | -9 | 0 | 16 | 7
Oc1cc2c(cc1C(c1ccc(Br)cc1)N1CCCC1)OCO2 (stereo unspecified) | 90* | nt | nt | nt | 82* | 4
c1ccc(CSc2nnc(-c3ccco3)n2Cc2ccco2)cc1 | -4 | -4 | 3 | 2 | 5 | 0
CC1CCc2nn(CC(=O)Nc3ccc(F)cc3F)cc2C1 (stereo unspecified) | -5 | 1 | 5 | 2 | -1 | -4
COc1ccc([N+](=O)[O-])cc1NC(=O)CSc1nccc(C)n1 | -13 | -4 | 8 | 3 | 57* | 1
COc1ccccc1NC(c1cccnc1)c1ccc2cccnc2c1O (stereo unspecified) | 8 | 7 | 18 | 13 | 51* | 0
CCOC(=O)C(Sc1nn(C)c(=S)s1)C(C)=O (stereo unspecified) | 11 | 5 | -23 | -15 | nt | -3
COc1ccc(-c2nn(-c3ccccc3)cc2/C=C(\C#N)C(N)=O)cc1[N+](=O)[O-] | 39 | 5 | 2 | 3 | 16 | -1
CSC1=NSC2=NC(=O)/C(=C/c3coc4ccccc4c3=O)C(=N)N12 | -28 | -58 | 52* | 44* | -56 | 18
CCN(CC)CCn1c2ccc(F)cc2c2nc(C)sc21 | 53* | 4 | 1 | 2 | 42 | 9
SMILES | Mcl1-Bid inh | GLD-1 TGE inh | MCL1-BIM inh | Bcl-xL primary | Mcl1 Noxa PPI | Bim-Mcl-1
COc1cc(O)c(/C=N/NC(=O)c2ccncc2)c(OC)c1[N+](=O)[O-] | -62 | 7 | 16 | 2 | 53* | 1
COc1ccc(OC)c(Nc2nc(-c3sc(NC(=O)c4ccccc4)nc3C)cs2)c1 | -18 | -13 | -18 | -16 | 29 | -1
C=CCn1c(C)cc(C(=O)Cn2ncc(Cl)c(Cl)c2=O)c1C | -76 | 1 | 26 | 2 | 86* | -5
Cc1ccccc1C1C2=C(Nc3[nH]n(-c4ccccc4)c(=O)c31)c1ccccc1C2=O (stereo unspecified) | -35 | -1 | 16 | 9 | 19 | 4
COc1ccc(C(CNC(=O)CCC(=O)c2ccc(C)s2)N2CCOCC2)cc1 (stereo unspecified) | nt | 0 | -2 | 0 | nt | nt
CC(=O)OCCCNc1cc(Sc2nc3ccccc3s2)c2nonc2c1[N+](=O)[O-] | -67 | 0 | 15 | 16 | 64* | 4
CC(C)(C)NCC(O)COc1ccccc1C(=O)CCc1ccccc1 (stereo unspecified) | 15 | -1 | -4 | 7 | -17 | 7
COc1ccc(CCNC(=O)C23CCC(C)(C(=O)O2)C3(C)C)cc1OC (stereo unspecified) | -14 | -1 | -4 | 2 | 2 | 2
Cc1cccc(C2C3=C(Nc4[nH]n(-c5ccccc5)c(=O)c42)c2ccccc2C3=O)c1 (stereo unspecified) | -38 | nt | nt | nt | 65* | -4
CCOC(=O)C1=C(CSc2nc3c(cc2C#N)CCC3)OC(N)=C(C#N)C1c1ccccc1 (stereo unspecified) | -29 | -68 | 6 | 13 | 25 | 0
Clc1ccccc1-c1nc2ccccc2[nH]1 | 77* | 5 | 2 | 1 | -7 | nt
CCCCN(CC)CCNc1c(N2CCN(C(=O)OCC)CC2)c(=O)c1=O | -48 | 1 | 2 | 1 | 75* | -2
Cc1ccc(S(=O)(=O)CCC(=O)OCc2ccc(S(=O)(=O)C(C)C)cc2)cc1 | -17 | 6 | 12 | 6 | 5 | 0
COc1ccc(C(=O)Nc2nc3c(s2)Cc2cc(OC)ccc2-3)cc1 | 55* | 5 | 11 | 8 | 86* | 0
N#Cc1ccccc1Cn1c(-c2cscn2)nc2ccccc21 | 79* | 5 | 8 | 7 | 6 | 1
COc1cccc(OCC(=O)NNC(=O)c2ccc3ccccc3c2)c1 | nt | -4 | 7 | 3 | nt | nt
Cc1ccc(-c2cc(C(=O)N3CCN(c4ncccn4)CC3)c3cc(Br)ccc3n2)o1 | 21 | 3 | 18 | 7 | 79* | 4
Oc1ccc(Br)cc1-c1cc(-c2ccccc2)n[nH]1 | 1 | 5 | 3 | 6 | 23 | -4
CC(C)CC1NC(=O)N(CC(=O)c2ccc3c(c2)OCCO3)C1=O (stereo unspecified) | -4 | -3 | -1 | 3 | 98* | -1
COc1cc(OC)cc(C(=O)NCC(=O)N2CCCCC2)c1 | 63* | -1 | -3 | -4 | 13 | 0
CN(C)/C=C\C(=C/C(=O)C(F)(F)F)Nc1ccccc1Oc1ccccc1 | -12 | -1 | -11 | -4 | 67* | 0
CN1CCc2nc3sc(C(=O)C45CC6CC(CC(C6)C4)C5)c(N)c3cc2C1 | 85* | 7 | 28 | 24 | 58* | 0
Cc1ccc(S(=O)(=O)Nc2ccnc3ccccc23)cc1 | 63* | 0 | 5 | 1 | -2 | 0
Cc1cc(C)c2c(=O)n(CC(=O)N3CCC(N4CCCCC4)CC3)sc2n1 | -53 | -1 | 17 | 4 | 46 | -2
CC(C)[C@@H](COc1ccccc1)N1CCN(Cc2ccccc2)CCC1=O | nt | 0 | -7 | -2 | nt | nt
